For 40 sequences, sensor-assay potency score (higher = more potent) results are on record in the OligoGym collection.
Note: reference of the scale not given here.

For the first test, the target named is FRMD4B. Briefly: pooled miR-30 sensor sort-seq; sequence = guide strand. To be noted: shRNA.
The sequence TAGACATTGCCATAGCAGCTGG yielded a sensor-assay potency score (higher = more potent) of -0.855. As to TTGAAACTGAAATCCTTCGTGG, the sensor-assay potency score (higher = more potent) was found to be 0.853. In turn, TTCCATTGGAATAACTTCCGAG returned a sensor-assay potency score (higher = more potent) of 0.389. The sequence TTGTCATCTAATTTGAACGCAG gave a sensor-assay potency score (higher = more potent) of -0.725. Take TTGAAGTAGAAACATTCTGTTT: the sensor-assay potency score (higher = more potent) is -1.02.

The next test addresses FRRS1. The description is as above. The following applies: shRNA.
TAACTTCAATCTGATCTCCTGG registered a sensor-assay potency score (higher = more potent) of 0.0664. As to TTCAACTCCAGAACAACCTCAG, the sensor-assay potency score (higher = more potent) was 0.767. The same measure, in the same setting: to TGACAAAGTAACTTCAATCTGA belongs 0.192; to TAAATTGCCAACACTGCCTTTT, -0.275; to TTCTTCTGAAAGAACACTGCAT, 0.427. With TATGCTAACAGTAGTCATCCAT, the sensor-assay potency score (higher = more potent) is 0.0935. Sequence TTTTATACTTCTCAACAACTGT had a sensor-assay potency score (higher = more potent) of -0.421.

On to TAACAGTAGTCATCCATGCCAC, for which the sensor-assay potency score (higher = more potent) is -0.274. As to AAGAACACTGCATAACACCGTC, the sensor-assay potency score (higher = more potent) is -0.249. For TAAGGCACCATGAACCTTCAGA, the sensor-assay potency score (higher = more potent) is -0.182.

As to ATAAGCATCATCATCACCCATC, the sensor-assay potency score (higher = more potent) was -0.528. As for TTATTCTAGCAGCTGTTCCCAT, the sensor-assay potency score (higher = more potent) was -0.391.

For another test, the target named is FTL. Described as above. To be noted: shRNA.
Take TCTTGATAAGCTTCACTTCCTC: the sensor-assay potency score (higher = more potent) was -0.871. As for TTCTCCTCGGCCAATTCGCGGA, the sensor-assay potency score (higher = more potent) was -1.13. Still for that read-out and setting: as for TACCCCACTCATCTTCAGCTGG, the figure is -0.815; as for TTCAGGAGACGCTCGTAGCCCT, -0.927. On the same count and under the same terms, as for TTGATAAGCTTCACTTCCTCAT, the figure is -0.312. On to TTCGAAGAGATACTCGCCCAGC, for which the sensor-assay potency score (higher = more potent) was -0.73. Take TCCAGAGCCACATCATCGCGGT: the sensor-assay potency score (higher = more potent) is -0.991.

Sequence TTTTACCCCACTCATCTTCAGC returned a sensor-assay potency score (higher = more potent) of -1.2. TCTAGGAAGTGAGTCTCCAGGA yielded a sensor-assay potency score (higher = more potent) of -0.902. The sequence TTCAGCTGGCTTCTTGATGTCC came in with a sensor-assay potency score (higher = more potent) of -0.855. Still for that read-out and setting: as for TTTCGAAGAGATACTCGCCCAG, the figure is -0.301; as for TCGCGGTCGAAATAGAAGCCCA, -1.25.

For ATGAAGATCCAAAAGGGCCTGG, the sensor-assay potency score (higher = more potent) is -0.154. Same read-out and setting: to TTTTTCTCCAGGGCCATGGCAG belongs -1.05; to ATCTAGGAAGTGAGTCTCCAGG, -1.73; to TTTGCATCTTCAGGAGACGCTC, -0.792.

As to TAGGAAGTGAGTCTCCAGGAAG, the sensor-assay potency score (higher = more potent) was -1.72. TTCCAGAGCCACATCATCGCGG yielded a sensor-assay potency score (higher = more potent) of -0.592.

TTGACCAGGCTGTTGACGGCTG registered a sensor-assay potency score (higher = more potent) of -0.48. Sequence TTCACTTCCTCATCTAGGAAGT displayed a sensor-assay potency score (higher = more potent) of -0.832. TGATAAGCTTCACTTCCTCATC returned a sensor-assay potency score (higher = more potent) of -1.37.

TTGATGTCCTGGAAGAGAGCGC displayed a sensor-assay potency score (higher = more potent) of -0.331.

Turning to TAAGCTTCACTTCCTCATCTAG, the sensor-assay potency score (higher = more potent) is -0.516.
